Results filed as inconclusive are left out. Activity calls are given as the source filed them. Unless noted, the call rests on the fitted dose curve; in most records, active means well fitted curve in either direction with a large enough effect (not every such curve was filed as active); inconclusive means small, poorly fitted or top-dose-only effect, or another doubt; inactive means flat fitted curve, though single readings scatter.
How the values were obtained:
[1] = AP1 Signaling Pathway (AID 357); conditions: ME-180 AP-1-bla reporter, EGF-induced, beta-lactamase ratio, 5 h; at 7.69 µM (top of the series) unless noted;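 further: ME-180 reporter cells stimulated with EGF at its EC50 level; on the % scale 0 is the no-effect control and ±100 the full control effect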
How it was run: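 AP-1-bla ME-180 cells, Opti-MEM + 0.5% dialyzed FBS, plated overnight 37 °C. Cpd titration + EC50 EGF, 5 h 37 °C. CCF4 2.5 h RT; ex 405, em 460/530 ratio → %activity, AC50.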

[2] = molecular target: Cytochrome P450 1A2 (Homo sapiens) (UniProt P05177); test: p450-cyp1a2 (AID 410; calls by dose curve; further: potency means the concentration at half of the fitted maximal effect;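 on activity change, negative = inhibition: -100% = full effect of reference inhibitor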)
How it was run: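 20nM CYP1A2 with 100uM Luciferin-ME (at Km) in 100mM KPO4; compound preincubated 10 min, NADPH regeneration added, 60 min at room temperature. Luciferin quantified by luminescence after detection reagent; normalized to 57 uM furafylline.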

[3] = NFAT Signaling Pathway (AID 444); conditions: Jurkat NFAT-bla M1, carbachol, beta-lactamase ratio, 5 h; at 7.69 µM (top of the series) unless noted;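 further: carbachol stimulus at about its EC50 of 1 µM final; on the % scale 0 is the no-effect control and ±100 the full control effect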
How it was run: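 Jurkat cells with NFAT-driven β-lactamase reporter and co-expressed M1 receptor, stimulated with carbachol (final 1 uM, ~EC50), compound titration, 5 h at 37 °C. CCF4 loaded 1 h at RT; 460/530 nm ratio gave %activity and AC50.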

[4] = Stat Signaling Pathway (AID 446); conditions: ME-180 SIE beta-lactamase reporter, IL-6 stimulated, 5 h; at 7.69 µM (top of the series) unless noted;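 further: ME-180 cervical cancer cells given 40 pM IL-6 alongside compound; SIE-controlled beta-lactamase reporter measured as 460/530 nm FRET emission ratio; on the % scale 0 is the no-effect control and ±100 the full control effect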
How it was run: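 Screening format detects activators and inhibitors alike: ME-180 SIE-bla cells stimulated at 40 pM IL-6 for 5 hrs with compound, then dual-emission beta-lactamase read at 405 nm excitation.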

[5] = molecular target: Glucocorticoid receptor (Homo sapiens) (UniProt P04150); test: GR-GFP Redistribution (AID 450;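 active means compounds whose dose series gives a full or clear partial fitted curve of increased nuclear translocation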; further: potency means the concentration at half of the fitted maximal effect); conditions: U2OS GR-GFP nuclear translocation, laser cytometry, 2 h
[6] = molecular target: Glucocorticoid receptor (Homo sapiens) (UniProt P04150); test: GR-EFC Redistribution (AID 451; calls by dose curve; further: potency means the concentration at half of the fitted maximal effect); conditions: CHO-K1 GR-EFC translocation, beta-gal luminescence, 2 h
How it was run: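 CHO-K1 cells expressing nuclear EA and GR-ED fragments of b-gal; compounds titrated up to 46 uM final, 2 h at 37 C. GR nuclear translocation read as complemented b-gal luminescence after 1 h RT detection.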

[7] = molecular target: Mitogen-activated protein kinase 10 (Mus musculus) (UniProt Q61831); test: JNK3 AlphaScreen Assay (AID 530);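 further: kinase came from lysate of stimulated human HepG2 cells; signal reports phosphorylation of biotinylated GST-cJun 1-79 at Ser73 with 10 µM ATP; on the % scale 0 is the no-effect control and ±100 the full control effect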
How it was run: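 Pre-activated (IL-1β/TNFα) JNK3 in HepG2 lysates phosphorylates biotin-GST-cJun(1-79), 10 uM ATP; anti-phospho-cJun(Ser73) AlphaScreen read at room temperature, pH 7.6 Tris buffer. Compounds pre-incubated 15 min as titrations.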

[8] = molecular target: 3',5'-cyclic-AMP phosphodiesterase 4B (Homo sapiens) (UniProt Q07343); test: qHTS Assay for Inhibitors of PDE-IV (AID 607; active means well fitted activation curve with a large enough effect in the main read-out, with a control signal flat, not every such curve was filed as active; further: % of control where 0% means no effect)
How it was run: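 The readout is membrane depolarisation from a cAMP-sensing CNG channel, detected with a potential dye at ex 535/em 590. Cells were HEK293-derived (endogenous PDE-IV) at 1000 cells/well, titrated up to 22.9 uM final.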

[9] = qHTS Assay for Identification of Small Molecule Antagonists for NFkB Signaling Pathway (AID 895; active means well fitted inhibition curve with a large enough effect in the signal ratio, with a control signal flat, not every such curve was filed as active; the % refers to the signal ratio; further: on the % scale 0 is the no-effect control and ±100 the full control effect)
How it was run: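 ME-180 NFkB-bla cells (beta-lactamase under NFkB response element), plated overnight, treated with compound then 10 pM TNF alpha (about EC50) for 5 hrs at 37 C. LiveBLAzer FRET read at 460/530 nm emission, 405 nm excitation.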

[10] = molecular target: Muscarinic acetylcholine receptor M1 (Rattus norvegicus) (UniProt P08482); test: qHTS Assay for Antagonists of Acetylcholine Muscarinic M1 Receptor: Measurement of IP-One Response (AID 944; active means well fitted curve in the direction sought with a large enough effect; an effect the other way counts as inactive or inconclusive; further: nearly all actives have a fitted effect of over 75% in size; further: potency means the concentration at half of the fitted maximal effect)
How it was run: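 CHO cells stably expressing rat M1, pretreated 10 min with compound, then stimulated 30 min with carbachol at EC80 (200 nM) in LiCl-containing buffer pH 7.4; IP1 accumulation read by HTRF competition (665/620 nm).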

[11] = molecular target: Pyruvate kinase (Leishmania mexicana) (UniProt Q27686); test: qHTS Validation Assay for Inhibitors of Leishmania Mexicana Pyruvate Kinase (AID 945; active means well fitted curve in the direction sought with a large enough effect; an effect the other way counts as inactive or inconclusive;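 further: 0% = DMSO only neutral control wells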)
How it was run: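 Mutant LmPYK (E451W), 0.2 nM, plus 0.5 mM PEP and 0.1 mM ADP in 50 mM imidazole pH 7.2 containing 0.01% Tween 20 and 0.05% BSA. Incubated 1 h at room temperature; luminescence via PKLight, normalized to DMSO.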

[12] = molecular target: Pyruvate kinase PKM (Homo sapiens) (UniProt P14618); test: qHTS Assay for Activators of Human Muscle Pyruvate Kinase (AID 954; active means well fitted curve in the direction sought with a large enough effect, not every such curve was filed as active;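 further: 0% = uninhibited enzyme and -100% = no enzyme or full thiadiazolimine inhibition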)
How it was run: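 Reaction: 0.1 nM purified PKM2 with 0.5 mM phosphoenolpyruvate and 0.1 mM ADP, room temperature, 1 h. Readout: luciferase-based ATP luminescence after stop reagent. Activators judged against a 0.3 nM enzyme column.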

[13] = molecular target: Alpha-galactosidase A (Homo sapiens) (UniProt P06280); test: Counterscreen for Glucocerebrosidase Inhibitors: qHTS Assay for Human alpha-Galactosidase at pH 4.5 (AID 992; active means well fitted curve in the direction sought with a large enough effect; an effect the other way counts as inactive or inconclusive; further: 0% is about no effect)
How it was run: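 Concentration-response curves (0.7 nM to 77 uM final) were modeled with the Hill equation to give AC50. Reactions: 2 nM enzyme, 80 uM fluorogenic alpha-galactoside, pH 4.5 citric acid buffer, 20 min, room temperature.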

[14] = molecular target: Cytochrome P450 2D6 (Homo sapiens) (UniProt P10635); test: qHTS Assay for Inhibitors and Substrates of Cytochrome P450 2D6 (AID 891; active means well fitted curve in the direction sought with a large enough effect; an effect the other way counts as inactive or inconclusive;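 further: luciferin methyl ether substrate demethylated by CYP2D6 with NADPH regeneration; on the % scale 0 is the no-effect control and ±100 the full control effect; nearly all actives have a fitted effect of over 60% in size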)
How it was run: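 Human CYP2D6 (5 nM) with 30 uM Luciferin-ME EGE (at Km) in 100 mM KPO4, compound preincubated 10 min, then NADPH regeneration system for 60 min at room temperature. Luciferin read by luminescence; normalized to 1.43 uM quinidine.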

[15] = molecular target: Cytochrome P450 2C19 (Homo sapiens) (UniProt P33261); test: qHTS Assay for Inhibitors and Substrates of Cytochrome P450 2C19 (AID 899; active means well fitted curve in the direction sought with a large enough effect; an effect the other way counts as inactive or inconclusive; further: nearly all actives have a fitted effect of over 60% in size; further: potency means the concentration at half of the fitted maximal effect)
How it was run: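 5 nM human CYP2C19 with 10uM Luciferin-H EGE (at KM) in 50mM KPO4, compound preincubated 10 min at 37C, then NADPH regeneration for 60 min at 37C. Luciferin read by luminescence after detection reagent; normalized to 57uM ketoconazole as full inhibition.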

[16] = molecular target: Cytochrome P450 3A4 (Homo sapiens) (UniProt P08684); test: qHTS Assay for Activators of Cytochrome P450 3A4 (AID 885; active means well fitted curve in the direction sought with a large enough effect; an effect the other way counts as inactive or inconclusive; further: nearly all actives have a fitted effect of over 65% in size)
How it was run: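 Steps: enzyme/substrate mix dispensed; compound added, 10 min RT; NADPH regeneration solution added, 60 min RT; luciferin detection buffer stops reaction; 20 min later luminescence measured.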

[17] = molecular target: Muscarinic acetylcholine receptor M1 (Rattus norvegicus) (UniProt P08482); test: qHTS Assay for Antagonists of Acetylcholine Muscarinic M1 Receptor: Kinetic Measurement of Intracellular Calcium Response (AID 943; active means well fitted curve in the direction sought with a large enough effect; an effect the other way counts as inactive or inconclusive; further: nearly all actives have a fitted effect of over 75% in size; further: potency means the concentration at half of the fitted maximal effect)
How it was run: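 CHO cells expressing rat M1 receptor, Fluo-4 loaded, preincubated 10 min with compound, then stimulated with EC80 carbachol (100 nM final). Kinetic calcium fluorescence over 4 min; response taken as peak over basal signal.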

[18] = molecular target: Cytochrome P450 2C9 (Homo sapiens) (UniProt P11712); test: qHTS Assay for Inhibitors and Substrates of Cytochrome P450 2C9 (AID 883; active means well fitted curve in the direction sought with a large enough effect; an effect the other way counts as inactive or inconclusive; further: on the % scale 0 is the no-effect control and ±100 the full control effect; nearly all actives have a fitted effect of over 60% in size)
How it was run: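 Human CYP2C9 (10nM) with Luciferin-H at 100uM (its KM) in 25mM KPO4; compound preincubated 10 min at 37C, then NADPH regeneration for 60 min at 37C. Luciferin read by luminescence after detection reagent; normalized to 57uM sulphaphenazole as full inhibition.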

Chain of Muscarinic acetylcholine receptor M1 (Rattus norvegicus) (P08482 whole entry, looked up): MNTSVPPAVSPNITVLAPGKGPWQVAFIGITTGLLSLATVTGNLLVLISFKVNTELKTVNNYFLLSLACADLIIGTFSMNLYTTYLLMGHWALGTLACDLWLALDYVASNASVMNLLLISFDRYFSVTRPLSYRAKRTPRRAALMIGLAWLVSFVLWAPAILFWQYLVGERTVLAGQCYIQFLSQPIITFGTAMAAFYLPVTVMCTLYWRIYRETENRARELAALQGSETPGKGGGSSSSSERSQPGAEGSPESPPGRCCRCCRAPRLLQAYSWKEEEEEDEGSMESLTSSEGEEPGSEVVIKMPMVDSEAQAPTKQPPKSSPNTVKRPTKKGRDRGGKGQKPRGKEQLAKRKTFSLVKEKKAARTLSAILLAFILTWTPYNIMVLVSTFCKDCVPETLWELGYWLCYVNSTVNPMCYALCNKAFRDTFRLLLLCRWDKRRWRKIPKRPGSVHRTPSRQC
Chain of Glucocorticoid receptor (Homo sapiens) (P04150 whole entry, looked up, the tested form may be a part): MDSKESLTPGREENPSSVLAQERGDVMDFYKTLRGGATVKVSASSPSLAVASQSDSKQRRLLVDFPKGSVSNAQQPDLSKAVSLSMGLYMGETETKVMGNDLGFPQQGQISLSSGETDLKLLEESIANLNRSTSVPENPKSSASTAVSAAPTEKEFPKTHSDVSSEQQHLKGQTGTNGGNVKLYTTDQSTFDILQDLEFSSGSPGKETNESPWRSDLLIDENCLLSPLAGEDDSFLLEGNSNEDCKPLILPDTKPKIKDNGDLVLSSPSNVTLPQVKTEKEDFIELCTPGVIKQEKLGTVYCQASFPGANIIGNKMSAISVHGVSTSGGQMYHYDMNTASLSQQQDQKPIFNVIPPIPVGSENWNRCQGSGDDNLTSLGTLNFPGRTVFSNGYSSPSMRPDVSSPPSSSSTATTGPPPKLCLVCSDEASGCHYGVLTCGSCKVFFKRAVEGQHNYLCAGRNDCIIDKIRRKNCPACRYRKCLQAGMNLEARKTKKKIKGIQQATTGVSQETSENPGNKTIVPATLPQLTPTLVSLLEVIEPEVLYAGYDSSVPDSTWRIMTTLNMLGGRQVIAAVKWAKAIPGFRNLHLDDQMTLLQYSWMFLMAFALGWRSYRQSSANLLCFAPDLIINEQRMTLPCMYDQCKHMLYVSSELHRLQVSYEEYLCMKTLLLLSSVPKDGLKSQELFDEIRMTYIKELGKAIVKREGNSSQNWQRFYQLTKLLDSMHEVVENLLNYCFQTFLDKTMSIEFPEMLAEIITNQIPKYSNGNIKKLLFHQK
Chain of Cytochrome P450 3A4 (Homo sapiens) (P08684 whole entry, looked up): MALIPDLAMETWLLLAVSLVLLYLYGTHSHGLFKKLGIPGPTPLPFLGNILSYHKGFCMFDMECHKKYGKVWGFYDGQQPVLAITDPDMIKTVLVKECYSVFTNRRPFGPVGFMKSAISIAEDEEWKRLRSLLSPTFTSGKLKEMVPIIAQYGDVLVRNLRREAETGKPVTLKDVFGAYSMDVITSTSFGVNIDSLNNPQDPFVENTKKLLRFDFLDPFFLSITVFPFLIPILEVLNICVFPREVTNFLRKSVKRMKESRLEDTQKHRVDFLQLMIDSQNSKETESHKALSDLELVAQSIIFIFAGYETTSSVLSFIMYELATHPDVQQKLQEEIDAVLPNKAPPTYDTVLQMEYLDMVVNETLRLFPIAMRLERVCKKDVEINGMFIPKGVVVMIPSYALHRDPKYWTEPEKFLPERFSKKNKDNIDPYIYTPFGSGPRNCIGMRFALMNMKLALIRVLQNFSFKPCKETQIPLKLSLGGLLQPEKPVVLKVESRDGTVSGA
Chain of Pyruvate kinase (Leishmania mexicana) (Q27686 2-499 E452W): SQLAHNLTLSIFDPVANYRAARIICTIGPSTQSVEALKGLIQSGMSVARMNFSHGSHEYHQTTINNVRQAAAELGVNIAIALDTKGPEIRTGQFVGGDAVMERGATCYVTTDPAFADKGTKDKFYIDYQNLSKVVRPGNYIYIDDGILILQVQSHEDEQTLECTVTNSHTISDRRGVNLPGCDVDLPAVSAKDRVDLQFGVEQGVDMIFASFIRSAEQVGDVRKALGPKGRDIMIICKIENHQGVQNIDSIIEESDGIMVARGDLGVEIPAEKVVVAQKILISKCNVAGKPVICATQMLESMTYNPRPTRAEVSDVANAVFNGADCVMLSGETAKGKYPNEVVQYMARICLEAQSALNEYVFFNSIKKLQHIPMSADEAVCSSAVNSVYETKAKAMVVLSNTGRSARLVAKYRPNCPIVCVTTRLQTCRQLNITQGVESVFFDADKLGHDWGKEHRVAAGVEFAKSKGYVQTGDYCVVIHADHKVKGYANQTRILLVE
Chain of Pyruvate kinase PKM (Homo sapiens) (P14618 whole entry, looked up): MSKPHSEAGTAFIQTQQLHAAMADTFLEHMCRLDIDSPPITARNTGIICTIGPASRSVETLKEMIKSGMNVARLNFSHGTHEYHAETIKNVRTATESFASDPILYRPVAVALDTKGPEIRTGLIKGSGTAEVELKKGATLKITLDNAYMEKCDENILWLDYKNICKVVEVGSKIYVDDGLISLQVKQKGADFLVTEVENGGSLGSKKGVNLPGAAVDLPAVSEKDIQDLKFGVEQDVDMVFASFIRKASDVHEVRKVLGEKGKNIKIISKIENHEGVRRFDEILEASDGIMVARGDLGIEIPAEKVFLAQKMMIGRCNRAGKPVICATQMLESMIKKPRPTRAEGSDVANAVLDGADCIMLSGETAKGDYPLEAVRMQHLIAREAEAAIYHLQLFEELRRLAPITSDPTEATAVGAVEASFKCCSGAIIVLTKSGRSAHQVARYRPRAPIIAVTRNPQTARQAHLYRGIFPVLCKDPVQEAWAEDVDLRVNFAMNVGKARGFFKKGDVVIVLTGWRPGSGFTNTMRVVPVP
Chain of Alpha-galactosidase A (Homo sapiens) (P06280 whole entry, looked up): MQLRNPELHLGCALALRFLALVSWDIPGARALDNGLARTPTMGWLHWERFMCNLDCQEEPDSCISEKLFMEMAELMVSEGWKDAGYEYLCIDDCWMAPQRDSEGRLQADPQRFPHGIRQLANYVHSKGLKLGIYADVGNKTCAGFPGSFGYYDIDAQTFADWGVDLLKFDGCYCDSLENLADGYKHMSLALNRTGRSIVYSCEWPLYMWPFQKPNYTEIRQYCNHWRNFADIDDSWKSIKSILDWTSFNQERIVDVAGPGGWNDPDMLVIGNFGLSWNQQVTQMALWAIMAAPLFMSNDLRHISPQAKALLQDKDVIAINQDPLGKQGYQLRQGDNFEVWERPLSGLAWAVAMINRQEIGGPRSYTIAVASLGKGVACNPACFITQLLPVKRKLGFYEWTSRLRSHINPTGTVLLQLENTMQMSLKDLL
Chain of 3',5'-cyclic-AMP phosphodiesterase 4B (Homo sapiens) (Q07343 whole entry, looked up): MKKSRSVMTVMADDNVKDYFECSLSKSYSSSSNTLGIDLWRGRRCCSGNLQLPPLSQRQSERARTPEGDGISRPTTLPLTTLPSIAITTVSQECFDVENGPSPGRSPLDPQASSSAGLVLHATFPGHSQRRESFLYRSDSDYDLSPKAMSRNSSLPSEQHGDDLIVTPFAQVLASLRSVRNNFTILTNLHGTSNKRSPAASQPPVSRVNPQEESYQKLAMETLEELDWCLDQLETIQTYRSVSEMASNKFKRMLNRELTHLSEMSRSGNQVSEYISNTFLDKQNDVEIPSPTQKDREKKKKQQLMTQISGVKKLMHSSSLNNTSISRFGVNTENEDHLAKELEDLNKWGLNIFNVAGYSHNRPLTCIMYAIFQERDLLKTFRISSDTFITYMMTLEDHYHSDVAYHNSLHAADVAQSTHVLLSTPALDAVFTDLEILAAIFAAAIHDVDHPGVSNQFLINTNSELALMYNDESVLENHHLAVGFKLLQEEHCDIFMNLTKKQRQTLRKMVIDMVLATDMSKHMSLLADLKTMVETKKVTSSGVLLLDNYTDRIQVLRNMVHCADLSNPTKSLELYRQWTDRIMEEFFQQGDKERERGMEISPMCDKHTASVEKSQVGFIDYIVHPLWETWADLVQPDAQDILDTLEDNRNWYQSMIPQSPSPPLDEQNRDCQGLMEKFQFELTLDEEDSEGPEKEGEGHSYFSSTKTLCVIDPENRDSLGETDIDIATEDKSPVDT
Chain of Cytochrome P450 1A2 (Homo sapiens) (P05177 whole entry, looked up): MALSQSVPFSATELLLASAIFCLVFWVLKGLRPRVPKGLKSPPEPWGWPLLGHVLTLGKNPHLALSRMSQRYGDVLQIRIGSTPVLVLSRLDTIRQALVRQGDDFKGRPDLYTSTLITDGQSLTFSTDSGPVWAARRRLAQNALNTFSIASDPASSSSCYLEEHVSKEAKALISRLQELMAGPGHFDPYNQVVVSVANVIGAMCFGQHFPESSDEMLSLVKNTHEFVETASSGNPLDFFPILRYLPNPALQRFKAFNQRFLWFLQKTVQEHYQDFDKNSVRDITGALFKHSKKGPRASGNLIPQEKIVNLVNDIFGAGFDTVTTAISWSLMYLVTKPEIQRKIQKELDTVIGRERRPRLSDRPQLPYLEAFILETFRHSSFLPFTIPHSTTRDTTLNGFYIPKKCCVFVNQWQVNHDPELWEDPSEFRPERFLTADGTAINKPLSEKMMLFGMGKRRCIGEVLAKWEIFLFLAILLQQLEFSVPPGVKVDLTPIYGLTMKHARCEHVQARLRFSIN
Chain of Cytochrome P450 2C19 (Homo sapiens) (P33261 whole entry, looked up): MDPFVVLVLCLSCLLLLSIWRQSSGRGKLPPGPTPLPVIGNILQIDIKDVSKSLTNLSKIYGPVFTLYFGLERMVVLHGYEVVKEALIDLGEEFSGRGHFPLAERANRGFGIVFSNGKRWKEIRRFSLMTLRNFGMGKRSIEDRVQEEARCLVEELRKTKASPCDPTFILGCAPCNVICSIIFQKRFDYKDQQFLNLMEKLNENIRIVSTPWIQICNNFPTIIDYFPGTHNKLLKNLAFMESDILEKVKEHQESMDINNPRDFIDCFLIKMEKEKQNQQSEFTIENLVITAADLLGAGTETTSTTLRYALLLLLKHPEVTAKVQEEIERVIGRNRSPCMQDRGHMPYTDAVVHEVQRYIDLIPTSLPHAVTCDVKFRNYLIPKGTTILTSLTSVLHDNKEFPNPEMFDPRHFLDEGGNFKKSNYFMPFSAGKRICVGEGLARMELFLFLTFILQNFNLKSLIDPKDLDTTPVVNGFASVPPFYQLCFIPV

C[C@@]12CC[C@H]3[C@@H](CCC4=C(O)C(=O)CC[C@]43C)[C@H]1CCC2=O
inactive: activity change, negative = inhibition [1] 4.24% [at 38 µM] | Potency [2] | activity change, negative = inhibition [3] -1.14% [at 38 µM] | activity, negative = inhibition [4] 14.9% [at 38 µM] | Potency [5] > 46 µM | Potency [6] > 46 µM | Potency [7] | outcome [8] | Potency [9] | Potency [10] | outcome [11] | outcome [12] | outcome [13]

CC(C)[C@@]1(NC(=O)[C@@H]2C=C3c4cccc5[nH]cc(c45)C[C@@H]3N(C)C2)O[C@]2(O)[C@H]3CCCN3C(=O)[C@H](Cc3ccccc3)N2C1=O
active: Potency [2] 10 µM
inactive: activity change, negative = inhibition [1] -14% [at 38 µM] | activity change, negative = inhibition [3] 4.28% [at 38 µM] | activity, negative = inhibition [4] 8.76% [at 38 µM] | Potency [5] > 46 µM | Potency [7] | outcome [8] | Potency [14] | Potency [15]

CO[C@@H]1CC=C2CCN3CCC4=C(CC(=O)OC4)[C@]23C1
inactive: activity change, negative = inhibition [1] 6.22% [at 38 µM] | Potency [2] | activity change, negative = inhibition [3] -0.774% [at 38 µM] | activity, negative = inhibition [4] -4.68% [at 38 µM] | Potency [5] > 46 µM | Potency [6] > 46 µM | Potency [7] | outcome [8] | Potency [16] | Potency [10] | outcome [11] | outcome [12] | outcome [13]

C#CCN[C@@H](C)Cc1ccccc1
inactive: activity change, negative = inhibition [1] 1.81% [at 38 µM] | activity change, negative = inhibition [3] 0.0477% [at 38 µM] | activity, negative = inhibition [4] -23.9% [at 38 µM] | Potency [5] > 46 µM | Potency [7] | outcome [8] | Potency [17] | Potency [10] | outcome [11] | outcome [12] | outcome [13]
active: Potency [2] 15.8 µM

C[N+]1(C)CCc2cc3c(cc2[C@@H]1[C@@H]1OC(=O)c2c1ccc1c2OCO1)OCO3
inactive: activity change, negative = inhibition [1] -3.72% [at 38 µM] | Potency [2] | activity change, negative = inhibition [3] -11.8% [at 38 µM] | activity, negative = inhibition [4] 13.3% [at 38 µM] | Potency [5] > 46 µM | outcome [8] | Potency [16] | Potency [9] | outcome [11] | outcome [12] | outcome [13]

O=C(O)[C@H]1[C@H](C(=O)O)[C@H]2CC[C@@H]1O2
inactive: activity change, negative = inhibition [1] -9.16% [at 38 µM] | Potency [2] | activity change, negative = inhibition [3] -8.52% [at 38 µM] | activity, negative = inhibition [4] -14.7% [at 38 µM] | Potency [5] > 46 µM | Potency [6] > 46 µM | Potency [7] | outcome [8] | Potency [17] | Potency [10] | outcome [11] | outcome [12] | outcome [13]

CCCN1CC[C@@H]2c3cc(O)ccc3CC[C@H]21
inactive: activity change, negative = inhibition [1] -14.4% [at 38 µM] | Potency [2] | activity change, negative = inhibition [3] -28.7% [at 38 µM] | activity, negative = inhibition [4] -6.76% [at 38 µM] | Potency [5] > 46 µM | Potency [6] > 46 µM | Potency [7] | outcome [8] | Potency [9] | outcome [11] | outcome [12] | outcome [13]
active: Potency [17] 14.1 µM | Potency [10] 14.1 µM

N[C@H](Cc1ccc(N(CCCl)CCCl)cc1)C(=O)O
active: Potency [2] 15.8 µM
inactive: activity change, negative = inhibition [1] 23.8% [at 38 µM] | activity change, negative = inhibition [3] -21.6% [at 38 µM] | activity, negative = inhibition [4] 4.88% [at 38 µM] | Potency [5] > 46 µM | Potency [6] > 46 µM | Potency [7] | outcome [8] | Potency [10] | outcome [11] | outcome [12] | outcome [13]

C[C@@H]1O[C@H]1P(=O)(O)O
inactive: activity change, negative = inhibition [1] 0.559% [at 38 µM] | Potency [2] | activity change, negative = inhibition [3] 6.57% [at 38 µM] | activity, negative = inhibition [4] 22.2% [at 38 µM] | Potency [5] > 46 µM | Potency [6] > 46 µM | Potency [7] | outcome [8] | Potency [18] | Potency [17] | Potency [10] | outcome [11] | outcome [12] | outcome [13]

C[C@@H]1Cc2cc3c(cc2C(c2ccc(N)cc2)=NN1)OCO3
active: Potency [2] 5.01 µM | Potency [15] 2 µM
inactive: activity change, negative = inhibition [1] -10.9% [at 38 µM] | activity change, negative = inhibition [3] -10.6% [at 38 µM] | activity, negative = inhibition [4] 13.7% [at 38 µM] | Potency [5] > 46 µM | Potency [6] > 46 µM | Potency [16] | Potency [10] | outcome [11] | outcome [12] | outcome [13]

C[C@]12CC[C@H](O)CC1=CC[C@@H]1[C@H]2CC[C@]2(C)C(=O)CC[C@H]12
inactive: activity change, negative = inhibition [1] 1.1% [at 38 µM] | Potency [2] | activity change, negative = inhibition [3] 2.55% [at 38 µM] | activity, negative = inhibition [4] 3.87% [at 38 µM] | Potency [5] > 46 µM | Potency [6] > 46 µM | outcome [8] | Potency [9] | Potency [10] | outcome [11] | outcome [12] | outcome [13]
